Results as given in PubChem BioAssay (NCATS).
Records with an inconclusive call do not appear. Active and inactive are the calls of the source. Unless noted, the call rests on the fitted dose curve; in most records, active means well fitted curve in either direction with a large enough effect (not every such curve was filed as active); inconclusive means small, poorly fitted or top-dose-only effect, or another doubt; inactive means flat fitted curve, though single readings scatter.

Biological target: Mitogen-activated protein kinase 10 (Mus musculus) (UniProt Q61831)
Experiment: JNK3 AlphaScreen Assay (AID 530);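 further: kinase came from lysate of stimulated human HepG2 cells; signal reports phosphorylation of biotinylated GST-cJun 1-79 at Ser73 with 10 µM ATP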
Settings: JNK3 lysate, c-Jun phosphorylation; series mostly up to 57.1 µM
Method in brief: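 Inhibitors reduce antibody binding to phosphorylated biotin-cJun, lowering AlphaScreen luminescence. Lysates from HepG2 cells pre-activated by IL-1beta plus TNF-alpha supplied JNK3; compounds were titrated.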

Potency, inactive:
O=S(=O)(c1ccccc1)N1CCC2(CCCN(Cc3nccs3)C2)CC1, Cc1cnc(CNc2cc(-c3c(C)noc3C)ncn2)cn1, N#Cc1cccc(NC(=O)N2CCCC3(CCN(C(=O)c4csnn4)CC3)C2)c1, COc1ncc2nc(CCc3ccccc3)c(=O)n(Cc3ccc(F)cc3)c2n1, O=C(c1cnccn1)N1CCC2(CC1)CN(Cc1cc(C(F)(F)F)cc(C(F)(F)F)c1)C2, O=c1c(-c2ccc(F)c(F)c2)nc2cncnc2n1Cc1ccc(F)cc1, Cn1cccc1C(=O)N1CCC2(CCCN(c3ccccn3)C2)CC1, COc1ncc2nc(-c3ccc(F)cc3)c(=O)n(CCC#N)c2n1, N#Cc1cccc(NC(=O)N2CCCC3(CCN(C(=O)c4cccc(F)c4)CC3)C2)c1, O=C(c1cnccn1)N1CCC2(CCCN(Cc3nccs3)C2)CC1, Cn1cccc1C(=O)N1CCC2(CCN(Cc3nccs3)CC2)CC1, COc1ccc(-c2nc3cnc(N4CCN(C)CC4)nc3n(CCC#N)c2=O)cc1, COc1ccc(CNc2ncncc2-c2ccoc2)c(OC)c1, N#Cc1ccc(CN2CCCC3(CCN(S(=O)(=O)c4ccccc4)CC3)C2)cc1, O=S(=O)(c1ccccc1)N1CCC2(CCCN(Cc3ccncc3)C2)CC1, COc1ccc(Oc2ncc3nc(C)c(=O)n(CCc4ccccc4)c3n2)cc1, CN(C)c1ccc(-c2nc(NC3CCNCC3)c3ccccc3n2)cc1, O=c1cnc2cnc(Oc3ccccc3)nc2n1C[C@H]1CCCO1, COc1cccc(Cn2c(=O)c(C)nc3cnc(N4CCOCC4)nc32)c1, N#Cc1cccc(NC(=O)N2CCCC3(CCN(C(=O)c4cc(C(F)(F)F)cc(C(F)(F)F)c4)CC3)C2)c1, O=S(=O)(c1ccccc1)N1CCC2(CC1)CN(Cc1ccccc1)C2, O=C(c1ccncc1)N1CCC2(CCCN(Cc3ccccc3)C2)CC1, CNc1nc(-c2ccc(N(C)C)cc2)nc2ccccc12, O=c1c(-c2ccc(F)c(F)c2)nc2cncnc2n1Cc1ccccc1, COc1ncc2nc(CCc3ccccc3)c(=O)n(Cc3cccs3)c2n1, O=C(Nc1ccccc1)N1CC2(CCN(C(=O)c3cc(C(F)(F)F)cc(C(F)(F)F)c3)CC2)C1, COc1ccccc1CN1CCC2(CCNCC2)CC1, O=c1c(-c2ccccc2)nc2cncnc2n1Cc1ccc(F)cc1, O=C(c1cc(C(F)(F)F)cc(C(F)(F)F)c1)N1CCC2(CCCN(Cc3ccncc3)C2)CC1, Cc1cnc(CNc2nc(-c3ccc4c(c3)OCO4)nc3ccccc23)cn1, COc1cccc(Cn2c(=O)cnc3cnc(N4CCOCC4)nc32)c1, O=C(c1ccco1)N1CCC2(CCCN(Cc3ccccc3)C2)CC1, COc1ccc(Oc2ncc3ncc(=O)n(Cc4cccc(OC)c4)c3n2)cc1, COc1ccc(Oc2ncc3ncc(=O)n(CCC#N)c3n2)cc1, O=C(Oc1ccccc1)N1CCC2(CCCN(c3ccc(-c4ccccc4)cc3)C2)CC1, COCCn1c(=O)c(C)nc2cnc(OCc3ccccc3)nc21, COc1cccc(Cn2c(=O)c(C)nc3cnc(Oc4ccccc4)nc32)c1, CC(=O)N1CCC[C@@]2(CCN(c3ccccc3)C2)C1

Biological target: 3',5'-cyclic-AMP phosphodiesterase 4B (Homo sapiens) (UniProt Q07343)
Sequence (Q07343 whole entry, looked up): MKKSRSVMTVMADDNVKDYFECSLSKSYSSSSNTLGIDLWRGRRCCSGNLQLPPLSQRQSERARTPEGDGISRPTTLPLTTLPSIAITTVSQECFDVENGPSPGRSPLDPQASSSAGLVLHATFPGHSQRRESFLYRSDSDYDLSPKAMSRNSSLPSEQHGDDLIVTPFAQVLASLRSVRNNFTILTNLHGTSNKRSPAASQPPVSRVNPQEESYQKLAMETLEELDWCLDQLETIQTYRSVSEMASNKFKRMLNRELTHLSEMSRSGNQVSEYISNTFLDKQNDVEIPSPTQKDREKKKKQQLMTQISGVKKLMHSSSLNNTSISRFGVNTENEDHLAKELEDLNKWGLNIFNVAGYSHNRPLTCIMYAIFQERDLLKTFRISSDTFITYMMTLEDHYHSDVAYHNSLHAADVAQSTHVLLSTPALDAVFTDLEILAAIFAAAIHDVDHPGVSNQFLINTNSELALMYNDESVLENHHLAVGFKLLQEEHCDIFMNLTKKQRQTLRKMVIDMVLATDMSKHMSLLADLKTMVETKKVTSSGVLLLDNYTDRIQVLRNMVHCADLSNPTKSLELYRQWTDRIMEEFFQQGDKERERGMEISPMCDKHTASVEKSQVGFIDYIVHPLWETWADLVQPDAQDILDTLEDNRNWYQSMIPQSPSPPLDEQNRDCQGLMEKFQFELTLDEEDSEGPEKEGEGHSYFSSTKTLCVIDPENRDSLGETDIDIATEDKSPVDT
Experiment: qHTS Assay for Inhibitors of PDE-IV (AID 607; active means well fitted activation curve with a large enough effect in the main read-out, with a control signal flat, not every such curve was filed as active)
Settings: HEK293 ACTOne CNG channel cells, membrane potential fluorescence; series mostly up to 22.9 µM
Method in brief: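 HEK293 ACTOne cells with CNG channel (1000/well), endogenous PDE4; membrane potential dye, compounds up to 22.9 uM final. Fluorescence Ex 535/Em 590; RO 20-1724 (100 uM final) as reference.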

Potency, inactive:
O=S(=O)(c1ccccc1)N1CCC2(CCCN(Cc3nccs3)C2)CC1, Cc1cnc(CNc2cc(-c3c(C)noc3C)ncn2)cn1, N#Cc1cccc(NC(=O)N2CCCC3(CCN(C(=O)c4csnn4)CC3)C2)c1, O=C(c1cnccn1)N1CCC2(CC1)CN(Cc1cc(C(F)(F)F)cc(C(F)(F)F)c1)C2, O=c1c(-c2ccc(F)c(F)c2)nc2cncnc2n1Cc1ccc(F)cc1, Cn1cccc1C(=O)N1CCC2(CCCN(c3ccccn3)C2)CC1, COc1ncc2nc(-c3ccc(F)cc3)c(=O)n(CCC#N)c2n1, N#Cc1cccc(NC(=O)N2CCCC3(CCN(C(=O)c4cccc(F)c4)CC3)C2)c1, O=C(c1cnccn1)N1CCC2(CCCN(Cc3nccs3)C2)CC1, COc1ccc(-c2nc3cnc(N4CCN(C)CC4)nc3n(CCC#N)c2=O)cc1, COc1ccc(CNc2ncncc2-c2ccoc2)c(OC)c1, N#Cc1ccc(CN2CCCC3(CCN(S(=O)(=O)c4ccccc4)CC3)C2)cc1, CN(C)c1ccc(-c2nc(NC3CCNCC3)c3ccccc3n2)cc1, O=c1cnc2cnc(Oc3ccccc3)nc2n1C[C@H]1CCCO1, O=S(=O)(c1ccccc1)N1CCC2(CC1)CN(Cc1ccccc1)C2, O=C(c1ccncc1)N1CCC2(CCCN(Cc3ccccc3)C2)CC1, CNc1nc(-c2ccc(N(C)C)cc2)nc2ccccc12, O=C(Nc1ccccc1)N1CC2(CCN(C(=O)c3cc(C(F)(F)F)cc(C(F)(F)F)c3)CC2)C1, COc1ccccc1CN1CCC2(CCNCC2)CC1, O=C(c1cc(C(F)(F)F)cc(C(F)(F)F)c1)N1CCC2(CCCN(Cc3ccncc3)C2)CC1, Cn1c(=O)c(-c2cccs2)nc2cnc(Oc3ccccc3)nc21, O=C(c1ccco1)N1CCC2(CCCN(Cc3ccccc3)C2)CC1, COc1ccc(Oc2ncc3ncc(=O)n(Cc4cccc(OC)c4)c3n2)cc1, O=C(Oc1ccccc1)N1CCC2(CCCN(c3ccc(-c4ccccc4)cc3)C2)CC1, COCCn1c(=O)c(C)nc2cnc(OCc3ccccc3)nc21, CC(=O)N1CCC[C@@]2(CCN(c3ccccc3)C2)C1
